# This excerpt belongs to a sample that is enriched for hits.
# Pf Dd2 growth: inhibitors of Plasmodium falciparum Dd2 growth. P. falciparum Dd2 growth, SYBR Green, 72 h. 4.3% of 120,000 active. Potency, µM (highest dose often 28.9 µM), usual class: inhibitors. AID 1347417; active = well fitted inhibition curve with a large enough effect; also: nearly all actives have a fitted effect of over 65% in size
#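 Infected erythrocytes (Dd2, 0.3% parasitemia, 2.5% hematocrit final) are added to compound in RPMI-1640/Albumax II medium, grown 72 h at 37C in low oxygen, then lysed with saponin/Triton-X containing SYBR Green and read by fluorescence.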
# A number is an active result; 0 = inactive; [ ] = another dose, or the depositor's remark.
SMILES,Pf Dd2 growth
CC(=O)NC1(C)CCN(c2cccc(C(F)(F)F)c2)CC1,0
O=C(Nc1ccccc1)N1CC(n2cc(C(=O)N3CCOCC3)nn2)C1,0
CCn1ccc2cc(S(=O)(=O)N3CCC(C(=O)NCCc4ccc(SC)cc4)CC3)ccc21,8.9µM
COc1ccc(-c2noc([C@@H]3C[C@@H](O)CN3Cc3ccc(F)cc3)n2)cc1,0
NC(=O)CO[C@@H]1CO[C@H]2[C@@H]1OC[C@@H]2NC(=O)c1ccc(C(F)(F)F)cc1,0
COCCNC(=O)[C@H]1C[C@H](Oc2cccnc2)CN1C(=O)Cc1cccc(C)c1,0
O=S(=O)(c1ccc(F)cc1)N1CCC(OC2CCN(Cc3ccccc3)CC2)CC1,0
COc1cccc(CN2Cc3nc(Oc4ccccc4)ccc3OCC2=O)c1,0
CC1=C[C@@H](CN2CCN(c3ncccn3)CC2)[C@H](C(C)C)C[C@H]1Cc1nnc(COc2ccc(F)cc2)o1,0.891µM
CN(C)C[C@@H]1CN(C)C[C@H]1NS(=O)(=O)c1cc(F)cc(F)c1,8.9µM
Cc1noc(C)c1CCC(=O)N1CC[C@@H](NC(=O)c2cnccn2)[C@H](O)C1,0
COc1ccc(C(=O)N2CCC(N3C(=O)C(O)C34CCCCC4)CC2)c(OC)c1 (stereo not drawn),0
COc1ccc(NC(=O)CN2C(=O)NC3(CCCCC3)C2=O)c(OC)c1,0
COc1ccc(NC(=O)c2ccco2)cc1NC(=O)COc1ccccc1,0
COc1ccccc1C(=O)N1CCn2c(nnc2-c2cccnc2)C1,0
CN1CC(=O)N(CC(=O)N2CCC3(CC2)[C@H](O)C[C@@H]3OCCO)C1=O,0
CCNC(=O)CCc1c(C)nn(-c2cccc(C)c2)c1Oc1ccccc1,0
COc1cccc(N2C(=O)NC(=NC3CCCC3)C23CCCN(CCC(C)C)C3)c1 (stereo not drawn),13µM
COc1ccc(C(=O)N2CCn3c(nnc3[C@@H]3C[C@@H](O)CN3Cc3ccccc3)C2)cn1,0
CCOC(=O)c1ccc(N2C(=O)c3[nH]nc(-c4ccc(OC)cc4)c3C2c2ccc(C)cc2)cc1 (stereo not drawn),8.9µM
CC(=O)N1CCC(N2C[C@H](O)C[C@H]2c2nc(-c3ccccn3)no2)CC1,0
O=C(c1ccc(Br)o1)N1CCCN(c2cc(-c3ccc(F)cc3)[nH]n2)CC1,0
CCn1ccc2cc(S(=O)(=O)N3CCC(C(=O)NCc4ccc(F)cc4)CC3)ccc21,0
Cc1ccn(CC(=O)N2C[C@@H](CO)[C@H](c3ccccn3)C2)n1,0
CC(C)(C)CC(=O)N1CCN2C(=O)c3ccc(Cl)cc3NC(=O)[C@H]2C1,0
SMILES,Pf Dd2 growth
Cc1ccccc1OCCn1cc(C(=O)C2CCCCC2)c2ccccc21,0
COc1ccccc1CN1Cc2cc(NC(=O)Cc3ccc(F)cc3)ccc2OC(C)C1=O (stereo not drawn),0
O=C(NCc1nnc2ccc(-c3ccc(F)cc3)nn12)c1ccc(F)cc1Cl,0
COc1ccc(-c2nc3scc(CCNC(=O)c4cccc(Br)c4)n3n2)cc1,1µM
O=C(NCc1cccnc1)c1c(OCC2CC2)cc(=O)n2c1CCOCC2,0
Cc1cnc(C)n1CCNC(=O)c1ccsc1,0
CN(Cc1cccnc1)c1nc2c(c(=O)[nH]1)CCN(Cc1cccc(Cl)c1F)CC2,0[5.79 µM]
CCN(CC)C(=O)CC[C@H]1CNC(=O)[C@H]2NCC[C@H]2N1C,0
O=C(c1ccc(N2CC3CC(C2)[C@H]2CCCC(=O)N2C3)nc1)N1CCN(C2CCCCC2)CC1 (stereo partly drawn),0
COc1ccc(CNC(=O)Cn2c(-c3ccc(F)cc3)nc(C)c(CCO)c2=O)cc1,0
CNC(=O)c1ccc2c(c1)NC(C)(CCCCc1ccccc1)CO2 (stereo not drawn),0
CC(C)N1C(=O)C2(CCCCC2)C1C(=O)NCCCN1CCN(c2ccccc2)CC1 (stereo not drawn),0
O=C(CN1CCNCC1)NCc1nc(-c2cccc(F)c2)c(-c2ccccn2)[nH]1,0
COc1cc(Cl)cc(CN2CCC3(CCCNC3)C2)c1OC (stereo not drawn),8.91µM
COc1cccc2ccc(-c3c(-c4ccccc4)ncn3CCNC(C)=O)nc12,0
CN(C)c1nc2c(c(=O)[nH]1)CCN(Cc1ccc(F)cc1F)CC2,0[5.79 µM]
CC(C)CC(=O)Nc1ccc2nc(SCC(=O)N3CCOCC3)sc2c1,0
Cn1cccc1C(=O)N1CCC(N2C(=O)C(O)C23CCCCC3)CC1 (stereo not drawn),0
Cc1ccc(N2C[C@]34C=C[C@H](O3)C(C(=O)N(C)Cc3ccno3)C4C2=O)cc1C (stereo partly drawn),0
Cn1ccnc1CN[C@@H]1CO[C@H](CNC(=O)N2CCOCC2)[C@H]1O,0
CC(=O)N1CCC(C(=O)N2CCC3(CC2)NC(=O)N(c2ccccc2)N3)CC1,0
Cc1ncccc1C(=O)N1CCCCCCNC(=O)[C@@H]2CCCC[C@@H]21,0
COc1cc(C2c3c(-c4c(C)cc(C)cc4O)n[nH]c3C(=O)N2CCO)cc(OC)c1OC (stereo not drawn),0
CN1C[C@H](O)C[C@H]1c1nnc2n1CCN(Cc1ccccc1)C2,0
COc1cc(C2CC(=O)N(CC(=O)Nc3ccccc3F)c3ccccc3S2)cc(OC)c1OC (stereo not drawn),3.2µM
Cc1onc(-c2cnn(C)c2NCCc2ccccc2)c1C(=O)N1CCCC(C(N)=O)C1 (stereo not drawn),0
Cc1nn2c(c1-c1ccccc1OCc1ccccc1)N(C(=O)CCc1cccnc1)CCC2,0
CN(C)C1CCN(Cc2cc3cc4c(cc3nc2-c2ccc(Cl)cc2)OCO4)C1 (stereo not drawn),11µM
